Experimental data published in PubChem BioAssay (NCATS).
Results filed as inconclusive are left out. Where a call stands in place of a potency, no number is given. Calls of active or inactive are those of the source. Calls come from the whole dose curve; as a rule, active = well fitted cell-killing curve with a large enough effect; inconclusive = small, poorly fitted or top-dose-only effect; inactive = flat fitted curve, though single readings scatter.

assay: qHTS of pediatric cancer cell lines to identify multiple opportunities for drug repurposing: Primary screen for Rh18 cells (AID 1347102); conditions: Rh18 rhabdomyosarcoma viability, CellTiter-Glo luminescence, 48 h; series mostly up to 46 µM; note: nearly all actives have a fitted effect of over 65% in size
From the text: Drug repurposing or repositioning has been offered as a strategy for drug development in oncology programs. This approach has special potential for childhood cancers and other rare or orphan diseases, where the expected return on new drug development has been a disincentive to pharmaceuticals.
In this project we exploit the poly-pharmacology of drugs to discover new indications via phenotypic screening of a panel of 19 well-characterized cell lines derived from solid tumors seen in children and adolescents. The goal is to identify approved drugs with previously unrecognized anticancer properties that has the potential to reveal new mechanisms and biological processes involved in carcinogenesis or drug resistance. We employed a titration-based paradigm (quantitative high-throughput screening or qHTS), where all compounds were tested at multiple concentrations for their effect on cell viability. Concentration-response curves (CRCs) were derived directly from the primary screen, and both potency and efficacy values were used to identify compounds with robust bioactivity profiles. We screened the NIH Chemical Genomics Center (NCGC) Pharmaceutical Collection (NPC) and Mechanism Interrogation Plate (MIPE) small molecule collections of approved and investigational compounds against these cell lines; and measured metabolically active cells after 48 hours of compound treatment as a proxy for cell viability.
Assay Submitter: Nathalia J. Martinez, National Center for Advancing Translational Sciences, National Institutes of Health, Rockville, MD, USA; email: natalia.martinez@nih.gov
[1] Shen, M et al. Quantitative high-throughput phenotypic screening of pediatric cancer cell lines identifies multiple opportunities for drug repurposing. Oncotarget 2017 Dec 19;9(4):4758-4772. PMID 29435139.
The cells were obtained from University of North Carolina (UNC), Pediatric Preclinical Testing Program (PPT), and Coriell Institute (CI).
qHTS cell viability assay:
Cells were assayed in growth media at a density of 500-1,000 cells/well. Five microliters of cells were dispensed into 1,536-well, white, solid-bottom, TC-treated plates (Greiner Bio One) using a multidrop dispenser and incubated at 37 degrees C, 5% CO2, under a humidified atmosphere for 5 hours. Twenty-three nanoliters of compounds and controls (neutral control DMSO or positive control bortezomib at final concentration of 2.3 µM) were subsequently transferred by Kalypsys pintool. For primary screens, the MIPE collection was tested at 11-point dilutions (final concentrations range from 0.78 nM to 46 µM) and the NPC collection at 8-point dilutions (final concentrations range from 0.59 nM to 46 µM). Compounds tested in follow-up screens were assayed at 11-point dilutions. Cells were incubated for 48 hours, followed by addition of 3 µL of CellTiter-Glo (Promega). After a 15 min incubation at room temperature, samples were analyzed for luminescence intensity using a ViewLux High-throughput CCD imager equipped with clear filters.

Compound | Potency
OC(CCCN1CCCCC1)(c1ccccc1)c1ccccc1 | inactive
CN1CCN(N)CC1 | inactive
NCC(=O)O | inactive
COC(=O)CCCCC(CCSS/C(CCO)=C(\C)N(C=O)Cc1cnc(C)nc1N)SC(C)=O (stereo not given) | inactive
NC(=O)NS(=O)(=O)c1ccc(Cl)cc1 | inactive
O=[N+]([O-])c1cncn1CCN1CCOCC1 | inactive
CCOC(=O)O[C@]1(C(=O)OCCl)CC[C@H]2[C@@H]3CCC4=CC(=O)C=C[C@]4(C)[C@H]3[C@@H](O)C[C@@]21C | inactive
CO[C@@H]1[C@@H](O[C@@H]2O[C@H](C)[C@@H](O[C@H]3C[C@@](C)(O)[C@@H](O)[C@H](C)O3)[C@H](N(C)C)[C@H]2O)[C@@H](CC=O)C[C@@H](C)[C@@H](O[C@@H]2CC[C@H](N(C)C)[C@@H](C)O2)/C=C/C=C/C[C@@H](C)OC(=O)C[C@H]1OC(C)=O | inactive
CC(=O)Nc1ccn(C2COC(COC(=O)c3ccccc3)O2)c(=O)n1 (stereo not given) | inactive
O=C1Cc2cc(Cl)ccc2N1 | inactive
N#CC1(c2ccc(F)cc2)CCC(=O)CC1 | inactive
CCOC(=O)N1CCC(n2c(=O)[nH]c3cc(Cl)ccc32)CC1 | inactive
Nc1nc2ccccc2n1Cc1ccc(F)cc1 | inactive
CCN(CC)CC(=O)OCC(=O)[C@@]1(O)CC[C@H]2[C@@H]3CCC4=CC(=O)CC[C@]4(C)[C@H]3[C@@H](O)C[C@@]21C | inactive
COc1ccc2c(c1)CCCC2=O | inactive
CC(=O)c1cc2ccccc2s1 | inactive
CCCCCCOC(=O)NC(=N)c1ccc(NCc2nc3cc(C(=O)N(CCC(=O)OCC)c4ccccn4)ccc3n2C)cc1 | inactive
O=C(O)Cc1ccc(OCCNC[C@H](O)c2ccccc2)cc1 | inactive
OCc1c[nH]c2ccccc12 | inactive
OCCc1ccccc1 | inactive

Compound | Potency
O=C(CCOCCOCCOCCOCCC(=O)Nc1c(I)cc(I)c(C(=O)O)c1I)Nc1c(I)cc(I)c(C(=O)O)c1I | inactive
CC(=O)OCC(=O)Nc1cc(C#N)cc(NC(=O)COC(C)=O)c1Cl | inactive
COC(=O)c1cc(Cl)ccc1NS(=O)(=O)C(F)(F)F | inactive
c1ccc2occc2c1 | inactive
CN1Cc2cc(C(=O)N3CCC(C4CCNCC4)CC3)ccc2NC(CC(=O)O)C1=O (stereo not given) | inactive
CCCCC/C=C\C/C=C\CCCCCCCC(=O)NC(C)c1ccccc1 (stereo not given) | inactive
CCN(CC)CC(=O)Nc1c(C)cccc1C(=O)OC | inactive
Cc1ccc(/C=N/n2c(-c3ccccc3)csc2=S)cc1 | inactive
CCOc1ncc(F)c(=O)[nH]1 | inactive
CC(=O)OCC[N+](C)(C)C | inactive
CCOC(=O)c1ccc(OCCN2C[C@H](O)[C@@H](O)[C@H](O)[C@H]2CO)cc1 | inactive
C/C(=N\O)[C@@H](C)NCC(C)(C)CN[C@H](C)/C(C)=N/O | inactive
Cc1[nH]cnc1-c1ccc(Cl)cc1 | inactive
C[C@H](N)C(=O)N[C@@H](C)C(=O)NC1[C@H]2CN(c3nc4c(cc3F)c(=O)c(C(=O)O)cn4-c3ccc(F)cc3F)C[C@@H]12 (stereo not given in full) | inactive
Cc1ccc(O)cc1 | inactive
CO/N=C(\C(=O)O)c1csc(NC(=O)CCl)n1 | inactive
CC(=O)OCC(=O)[C@@]1(O)CCC2C3CCC4=CC(=O)CC[C@]4(C)C3[C@@H](O)C[C@@]21C (stereo not given in full) | inactive
CCCCCOc1ccccc1/C(=C\SC)n1ccnc1 | inactive
COc1ccc2cc(C=O)ccc2c1 | inactive
Nc1nnnn1-c1ccccc1 | inactive
